PubChem BioAssay (NCI)
The panel holds about 83,000 compounds, 20% with a hit somewhere; the sample as a whole holds those more often.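 48-hour exposure, single concentration, 96-well plates; percent growth endpoint where 0 means no net growth. Active: below 10.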 A number with no mark means an inactive call. Active and inactive are the calls of the source.

What was measured:
Assay in all cases: NCI-60 one-dose screen, 48 h (100 = growth as untreated, 0 = no growth, -100 = all killed)
Settings in all cases: 10 µM unless noted
SK-MEL-2 melanoma = test system: SK-MEL-2 melanoma
EKVX NSCLC = test system: EKVX NSCLC
SN12C renal = test system: SN12C renal
UO-31 renal = test system: UO-31 renal
TK-10 renal = test system: TK-10 renal
ACHN renal = test system: ACHN renal
A498 renal = test system: A498 renal
CCRF-CEM leukemia = test system: CCRF-CEM leukemia
MOLT-4 leukemia = test system: MOLT-4 leukemia
SR leukemia = test system: SR leukemia
RPMI-8226 leukemia = test system: RPMI-8226 leukemia
OVCAR-8 ovarian = test system: OVCAR-8 ovarian
OVCAR-5 ovarian = test system: OVCAR-5 ovarian
OVCAR-4 ovarian = test system: OVCAR-4 ovarian
SK-OV-3 ovarian = test system: SK-OV-3 ovarian
IGROV1 ovarian = test system: IGROV1 ovarian
OVCAR-3 ovarian = test system: OVCAR-3 ovarian
HS 578T breast = test system: HS 578T breast
NCI/ADR-RES ovarian = test system: NCI/ADR-RES ovarian
T-47D breast = test system: T-47D breast

Row | SMILES | growth (SK-MEL-2 melanoma) | growth (EKVX NSCLC) | growth (SN12C renal) | growth (UO-31 renal) | growth (TK-10 renal) | growth (ACHN renal) | growth (A498 renal) | growth (CCRF-CEM leukemia) | growth (MOLT-4 leukemia) | growth (SR leukemia) | growth (RPMI-8226 leukemia) | growth (OVCAR-8 ovarian) | growth (OVCAR-5 ovarian) | growth (OVCAR-4 ovarian) | growth (SK-OV-3 ovarian) | growth (IGROV1 ovarian) | growth (OVCAR-3 ovarian) | growth (HS 578T breast) | growth (NCI/ADR-RES ovarian) | growth (T-47D breast)
1 | Cc1cc(C)c(NC(=O)c2sc3nc4c(cc3c2N)CCCCCC4)c(C)c1 | 34.6% | 67.8% | 68.3% | 67.3% | 74.2% | 72.4% | 19.9% | 32.8% | 36.3% | 23.3% | 66.3% | 73.9% | 95.3% | 73.7% | 44.6% | 61.2% | 15.8% | 47.6% | 48.1% | 44.5%
2 | C=CCn1c(SCC(=O)Nc2ccc(C(=O)/C=C/c3cc(OC)c(OC)c(OC)c3)cc2)nnc1-c1ccccc1 | 101% | 95.8% | 93.1% | 78.3% | 108% | 103% | 87.5% | 57.1% | 76.9% | 32.5% | 5.73% (active) | 86.8% | 128% | 111% | 110% | 86.9% | 82.3% | 102% | 102% | 78.8%
3 | O=C(O)COc1ccc2c(=O)c3sc4c(=O)c5ccccc5c(=O)c4c3c(=O)c2c1 | 25.5% | 78.9% | -11.6% (active) | 43.5% | 74.8% | 62.7% | -86.9% (active) | 56.8% | 45.1% | 26.6% | 43.6% | 43.8% | -53.7% (active) | 27.8% | 88.1% | 36.6% | 1.75% (active) | -10.1% (active) | 40.8% | 74.1%
4 | CCOC(=O)C1CCN(S(=O)(=O)/N=C2/NC(=O)NC2=C(Cl)Cl)CC1 | -23.4% (active) | 67.4% | -35.1% (active) | 8.22% (active) | 33.1% | 14.2% | 23.9% | -53.4% (active) | -20.8% (active) | -11.4% (active) | 6.17% (active) | 21.4% | 64% | 80% | 70.9% | -54.4% (active) | -81.2% (active) | 24.1% | 68.6% | 55%
5 | COc1cc(C(=O)Nc2cc(OC)c3ccn(C)c3c2)cc2c1C[C@]1(C)CC[C@@H](O)C(C)(C)[C@H]1O2 | -7.94% (active) | 33.5% | 46.8% | -5.02% (active) | 36.9% | 18% | -23.1% (active) | 5.35% (active) | -8.72% (active) | 11.5% | -31.1% (active) | 24.1% | 55.2% | 54.8% | 15.2% | 25.2% | -14.6% (active) | -12.5% (active) | 13.9% | 19.5%
6 | C#C[C@@]1(O)[C@@H](CO)O[C@@H](n2cnc3c(-c4ccccc4)ncnc32)[C@@H]1O | 107% | 97.7% | 102% | 92.5% | 100% | 115% | 106% | 102% | 99.7% | 101% | 106% | 107% | 101% | 98.5% | 105% | 106% | 107% | 113% | 102% | 84%
7 | CSc1nc(-c2ccco2)c2c(N)[nH]nc2n1 | 99.3% | 81.2% | 109% | 88.3% | 105% | 101% | 66.4% | 111% | 82.7% | 76.1% | 109% | 108% | 109% | 109% | 98.6% | 109% | 116% | 108% | 103% | 75.7%
8 | Cc1nc2sc(C(=O)Nc3ccccc3)c(N)c2cc1C(C)O (stereo not given) | 39.3% | 76.1% | 43.2% | 61.6% | 65.9% | 54.2% | 36.3% | 16.6% | 25.7% | 11.7% | 16.9% | 36.4% | 51.3% | 64.5% | 31% | 40.2% | 21.8% | 44.9% | 15.4% | 44.6%
9 | [2H]c1cc2c(c([2H])c1F)/C(=C/c1[nH]c(C)c(C(=O)NCCN(CC)CC)c1C)C(=O)N2 | 14.7% | 44.7% | 24.4% | 12.3% | 62.1% | 25.4% | 52.6% | 69.5% | 20.3% | 0.469% (active) | 30.2% | 63.1% | 28.7% | 40.6% | 14.5% | 30.4% | 73.3% | 44.9% | 65.7% | 68.7%
10 | CC(=O)OCC1SC(OC(C)=O)C(NC(=O)/C=C/CCl)C(OC(C)=O)C1OC(C)=O (stereo not given) | 79.9% | 102% | 89.4% | 102% | 93.8% | 92.1% | 96.3% | 83.7% | 88.1% | 86.2% | 95.2% | 98.2% | 148% | 101% | 86.4% | 105% | 102% | 93.5% | 103% | 90.6%
11 | O=C1C(=O)c2c(nc3ccc(Br)cn23)-c2ccccc21 | -73.5% (active) | -71.4% (active) | -89% (active) | -100% (active) | -100% (active) | -100% (active) | 39.4% | -32.5% (active) | -55.1% (active) | -27.6% (active) | -47.6% (active) | -90.7% (active) | -76.9% (active) | -95.1% (active) | -97.6% (active) | -51.5% (active) | -51.4% (active) | -52.2% (active) | -31.4% (active) | -59.8% (active)
12 | O=C1NN(c2ccccc2)C(c2ccc3c(c2)OCO3)N2CCC[C@@H]12 (stereo not given in full) | 89.8% | 102% | 110% | 85.4% | 92.2% | 101% | 97.5% | 108% | 102% | 92.1% | 105% | 96.8% | 108% | 108% | 99% | 89.7% | 100% | 104% | 97.9% | 90.9%
13 | C[C@]12CC[C@@H]3c4ccc(O)cc4CC[C@H]3[C@@H]1C[C@H](O)C2 | 82.4% | 44% | 71.6% | 71.4% | 96.4% | 99.7% | 44.6% | 52.7% | 47.5% | 25.4% | 79.7% | 82.7% | 116% | 87% | 82.7% | 79.2% | 73.2% | 57.6% | 70.9% | 96.9%
14 | CCN(CC)c1ccc2c(c1)Oc1nc(N)c(C#N)c(N)c1C2Sc1ccc(OC)cc1 (stereo not given) | -61.2% (active) | 4.46% (active) | 4.18% (active) | -44.7% (active) | 23.1% | 32.2% | 106% | 0.612% (active) | 2.47% (active) | -9.3% (active) | -28.3% (active) | 5.24% (active) | 51.9% | 46.2% | 34% | -3.83% (active) | -15.1% (active) | 19.7% | 46.9% | 51.8%
15 | CCOCc1nc2ccccc2c(=O)[nH]1 | 113% | 95.8% | 98% | 92.9% | 102% | 105% | 105% | 97.1% | 105% | 103% | 102% | 103% | 106% | 113% | 108% | 96.6% | 109% | 93.8% | 103% | 105%
